Records with an inconclusive call do not appear. The source made the active and inactive calls. Unless noted, calls follow the shape of the dose curve; as a rule, active = well fitted curve in the direction sought with a large enough effect; inconclusive = small, poorly fitted or top-dose-only effect, or another doubt; inactive = no such curve, though single readings can be large; an effect the other way counts as inactive or inconclusive.
Columns and labels:
[1] = molecular target: Lysosomal acid glucosylceramidase (Homo sapiens) (UniProt P04062); assay: Glucocerebrosidase-p2 (AID 348; in the data active = potency below about 10 µM; also: potency is read from the fitted curve at half-maximal effect); conditions: purified GBA, blue fluorogenic substrate, 40 min
Sequence of Lysosomal acid glucosylceramidase (Homo sapiens) (P04062 whole entry, looked up): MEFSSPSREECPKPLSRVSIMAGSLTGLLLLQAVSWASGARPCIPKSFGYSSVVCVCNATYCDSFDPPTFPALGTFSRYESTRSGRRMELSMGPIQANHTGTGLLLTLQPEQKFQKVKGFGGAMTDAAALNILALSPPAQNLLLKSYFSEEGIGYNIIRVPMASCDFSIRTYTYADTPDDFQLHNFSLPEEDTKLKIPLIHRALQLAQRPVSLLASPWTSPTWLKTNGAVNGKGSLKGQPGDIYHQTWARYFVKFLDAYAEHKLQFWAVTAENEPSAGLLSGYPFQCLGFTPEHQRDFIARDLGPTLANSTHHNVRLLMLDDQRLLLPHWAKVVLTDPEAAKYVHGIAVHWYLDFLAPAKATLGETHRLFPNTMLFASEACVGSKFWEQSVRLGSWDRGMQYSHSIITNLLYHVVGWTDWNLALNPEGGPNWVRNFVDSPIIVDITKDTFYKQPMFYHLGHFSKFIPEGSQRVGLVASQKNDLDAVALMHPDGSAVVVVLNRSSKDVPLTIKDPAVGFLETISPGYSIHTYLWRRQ
In short: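 Compounds titrated from 0.6 nM upwards against 0.2 nM enzyme in pH 5.9 citric acid/KH2PO4, taurocholate, tween-20; blue fluorogenic substrate 80 uM, 40 min room temperature, stopped and read Ex 365/Em 440 for AC50.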

[2] = AP1 Signaling Pathway (AID 357; active = well fitted curve in either direction with a large enough effect, not every such curve was filed as active;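 also: ME-180 reporter cells stimulated with EGF at its EC50 level; % is scaled to controls: 0 for no effect and ±100 for the full control effect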); conditions: ME-180 AP-1-bla reporter, EGF-induced, beta-lactamase ratio, 5 h; at 7.69 µM (top of the series) unless noted
In short: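 Read-out was the 460nm/530nm emission ratio (excitation 405nm) after CCF4 loading for 2.5 hours at room temperature. Cells carried an AP-1-driven beta-lactamase reporter, were stimulated with EC50 EGF plus compound for 5 hours, and AC50 values came from titrations.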

[3] = molecular target: Cytochrome P450 1A2 (Homo sapiens) (UniProt P05177); assay: p450-cyp1a2 (AID 410; calls by dose curve; also: potency is read from the fitted curve at half-maximal effect); conditions: recombinant CYP1A2, luciferin-ME demethylation, luminescence; series mostly up to 57 µM
Sequence of Cytochrome P450 1A2 (Homo sapiens) (P05177 whole entry, looked up): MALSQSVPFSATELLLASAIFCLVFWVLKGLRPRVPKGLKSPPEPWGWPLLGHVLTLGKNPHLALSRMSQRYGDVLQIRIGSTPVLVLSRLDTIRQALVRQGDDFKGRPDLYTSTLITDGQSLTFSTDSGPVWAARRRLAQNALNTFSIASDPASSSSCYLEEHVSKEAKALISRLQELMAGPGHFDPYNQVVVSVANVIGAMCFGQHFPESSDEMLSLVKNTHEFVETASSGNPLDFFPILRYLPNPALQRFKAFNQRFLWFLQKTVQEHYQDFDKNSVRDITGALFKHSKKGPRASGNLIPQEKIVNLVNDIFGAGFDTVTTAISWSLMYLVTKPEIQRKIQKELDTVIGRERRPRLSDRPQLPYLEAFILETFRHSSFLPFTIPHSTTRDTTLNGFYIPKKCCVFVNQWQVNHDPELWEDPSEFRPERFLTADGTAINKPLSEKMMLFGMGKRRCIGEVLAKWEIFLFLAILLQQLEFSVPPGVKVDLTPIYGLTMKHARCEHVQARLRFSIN
In short: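 Inhibition was calculated relative to 57 uM furafylline (full inhibition). The reaction used human CYP1A2 at 20nM with Luciferin-ME at its Km, 100uM, driven by an NADPH-regenerating system for 60 min at room temperature.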

[4] = NFAT Signaling Pathway (AID 444; active = well fitted curve in either direction with a large enough effect, not every such curve was filed as active;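 also: carbachol stimulus at about its EC50 of 1 µM final; % is scaled to controls: 0 for no effect and ±100 for the full control effect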); conditions: Jurkat NFAT-bla M1, carbachol, beta-lactamase ratio, 5 h; at 7.69 µM (top of the series) unless noted
In short: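 Jurkat cells carrying an NFAT-driven β-lactamase reporter and co-transfected muscarinic M1 receptor were treated with compound plus carbachol (1 uM final, an EC50 level) for 5 h at 37 °C. CCF4 loading followed for 1 h at RT; 460/530 nm ratio gave %activity.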

[5] = Stat Signaling Pathway (AID 446; active = well fitted curve in either direction with a large enough effect, not every such curve was filed as active;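 also: ME-180 cervical cancer cells given 40 pM IL-6 alongside compound; SIE-controlled beta-lactamase reporter measured as 460/530 nm FRET emission ratio; % is scaled to controls: 0 for no effect and ±100 for the full control effect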); conditions: ME-180 SIE beta-lactamase reporter, IL-6 stimulated, 5 h; at 7.69 µM (top of the series) unless noted
In short: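 ME-180 SIE-bla cells; overnight plating; cpd + IL-6 40 pM, 5 h, 37 C; LiveBLAzer 2.5 h RT; 460/530 nm emission ratio. Normalized to 300 pM IL-6 and 125 nM JAK inhibitor controls.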

[6] = molecular target: Glucocorticoid receptor (Homo sapiens) (UniProt P04150); assay: GR-EFC Redistribution (AID 451; calls by dose curve; also: potency is read from the fitted curve at half-maximal effect); conditions: CHO-K1 GR-EFC translocation, beta-gal luminescence, 2 h
Sequence of Glucocorticoid receptor (Homo sapiens) (P04150 whole entry, looked up, the tested form may be a part): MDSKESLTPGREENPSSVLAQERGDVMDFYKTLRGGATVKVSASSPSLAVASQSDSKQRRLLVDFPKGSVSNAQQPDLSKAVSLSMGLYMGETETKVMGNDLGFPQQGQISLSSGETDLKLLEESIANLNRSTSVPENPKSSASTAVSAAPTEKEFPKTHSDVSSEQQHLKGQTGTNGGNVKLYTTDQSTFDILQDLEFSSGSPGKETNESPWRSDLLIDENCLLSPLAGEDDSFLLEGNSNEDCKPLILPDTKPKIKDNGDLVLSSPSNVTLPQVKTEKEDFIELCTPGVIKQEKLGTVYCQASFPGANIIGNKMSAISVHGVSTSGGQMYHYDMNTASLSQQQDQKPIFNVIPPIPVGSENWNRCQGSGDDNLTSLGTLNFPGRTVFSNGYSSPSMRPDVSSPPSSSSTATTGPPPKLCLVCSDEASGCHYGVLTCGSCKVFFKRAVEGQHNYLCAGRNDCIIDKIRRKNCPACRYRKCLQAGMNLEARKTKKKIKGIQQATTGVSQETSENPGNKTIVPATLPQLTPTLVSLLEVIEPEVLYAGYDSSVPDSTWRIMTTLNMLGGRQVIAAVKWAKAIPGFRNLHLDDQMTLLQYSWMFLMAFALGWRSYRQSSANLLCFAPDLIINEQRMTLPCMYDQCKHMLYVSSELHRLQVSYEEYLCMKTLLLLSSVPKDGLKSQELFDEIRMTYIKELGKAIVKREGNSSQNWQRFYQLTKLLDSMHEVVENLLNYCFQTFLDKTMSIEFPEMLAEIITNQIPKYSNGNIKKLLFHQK
In short: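 CHO-K1 cells stably expressing nuclear-localized β-gal enzyme acceptor and GR fused C-terminally to the enzyme donor fragment; ligand-driven nuclear translocation restores β-gal by complementation. Compounds titrated up to 46 uM final, 2 h at 37 °C; luminescence read.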

[7] = molecular target: Mitogen-activated protein kinase 10 (Mus musculus) (UniProt Q61831); assay: JNK3 AlphaScreen Assay (AID 530; active = well fitted curve in either direction with a large enough effect, not every such curve was filed as active;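 also: kinase came from lysate of stimulated human HepG2 cells; signal reports phosphorylation of biotinylated GST-cJun 1-79 at Ser73 with 10 µM ATP; % is scaled to controls: 0 for no effect and ±100 for the full control effect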); conditions: JNK3 lysate, c-Jun phosphorylation; series mostly up to 57.1 µM
In short: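 JNK3 came from HepG2 lysates pre-activated with IL-1beta and TNF-alpha and phosphorylated biotinylated GST-cJun (1-79) at 10 uM ATP, pH 7.6, room temperature. Compounds were titrated. AlphaScreen signal used anti-phospho-cJun (Ser73) antibody.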

[8] = molecular target: Cytochrome P450 3A4 (Homo sapiens) (UniProt P08684); assay: qHTS Assay for Inhibitors and Substrates of Cytochrome P450 3A4 (AID 884); conditions: recombinant CYP3A4, Luciferin-PPXE luminescence; series mostly up to 57.1 µM; also: potency is read from the fitted curve at half-maximal effect; nearly all actives have a fitted effect of over 50% in size
Sequence of Cytochrome P450 3A4 (Homo sapiens) (P08684 whole entry, looked up): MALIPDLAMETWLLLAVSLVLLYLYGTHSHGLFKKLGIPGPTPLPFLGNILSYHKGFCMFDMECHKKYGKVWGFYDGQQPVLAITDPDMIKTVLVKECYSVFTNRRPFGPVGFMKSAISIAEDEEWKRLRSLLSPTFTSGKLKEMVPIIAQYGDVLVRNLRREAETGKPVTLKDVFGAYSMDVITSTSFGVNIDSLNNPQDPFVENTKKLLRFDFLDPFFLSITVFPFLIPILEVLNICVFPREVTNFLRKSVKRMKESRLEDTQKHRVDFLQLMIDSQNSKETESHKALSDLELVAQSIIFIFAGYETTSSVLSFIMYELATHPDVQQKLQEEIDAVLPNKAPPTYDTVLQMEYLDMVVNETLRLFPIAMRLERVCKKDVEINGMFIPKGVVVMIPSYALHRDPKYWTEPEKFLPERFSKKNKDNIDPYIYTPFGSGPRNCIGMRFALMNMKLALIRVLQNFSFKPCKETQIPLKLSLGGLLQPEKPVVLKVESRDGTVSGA
In short: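 20 nM human CYP3A4 with 25 uM Luciferin-PPXE (at KM) in 200 mM KPO4, preincubated 10 min with compound; NADPH regeneration started a 60 min RT reaction. Luciferin detected by luminescence, normalized to 57 uM ketoconazole as full inhibition.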

[9] = molecular target: Cytochrome P450 3A4 (Homo sapiens) (UniProt P08684); assay: qHTS Assay for Activators of Cytochrome P450 3A4 (AID 885); conditions: recombinant CYP3A4, Luciferin-PPXE luminescence, 60 min; series mostly up to 57.1 µM; also: nearly all actives have a fitted effect of over 65% in size
In short: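 20nM CYP3A4 + 25uM Luciferin-PPXE (=KM), 200mM KPO4; cpd 10 min RT; NADPH regen, 60 min RT; stop w/ detection buffer, 20 min; luminescence. Normalized to 57 uM ketoconazole.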

[10] = molecular target: Cytochrome P450 2D6 (Homo sapiens) (UniProt P10635); assay: qHTS Assay for Inhibitors and Substrates of Cytochrome P450 2D6 (AID 891); conditions: recombinant CYP2D6, luciferin-ME EGE luminescence; series mostly up to 57.1 µM; also: potency is read from the fitted curve at half-maximal effect; nearly all actives have a fitted effect of over 60% in size
In short: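 Human CYP2D6 (5 nM) with 30 uM Luciferin-ME EGE (at Km) in 100 mM KPO4, compound preincubated 10 min, then NADPH regeneration system for 60 min at room temperature. Luciferin read by luminescence; normalized to 1.43 uM quinidine.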

[11] = molecular target: Dual specificity protein kinase CLK4 (Homo sapiens) (UniProt Q9HAZ1); assay: qHTS Assay for Inhibitors of CDC-like Kinase 4 (ADP-FP Assay) (AID 1795); conditions: Transcreener ADP fluorescence polarization; series mostly up to 50 µM; also: nearly all actives have a fitted effect of over 60% in size; also: potency is read from the fitted curve at half-maximal effect
Sequence of Dual specificity protein kinase CLK4 (Homo sapiens) (Q9HAZ1 whole entry, looked up): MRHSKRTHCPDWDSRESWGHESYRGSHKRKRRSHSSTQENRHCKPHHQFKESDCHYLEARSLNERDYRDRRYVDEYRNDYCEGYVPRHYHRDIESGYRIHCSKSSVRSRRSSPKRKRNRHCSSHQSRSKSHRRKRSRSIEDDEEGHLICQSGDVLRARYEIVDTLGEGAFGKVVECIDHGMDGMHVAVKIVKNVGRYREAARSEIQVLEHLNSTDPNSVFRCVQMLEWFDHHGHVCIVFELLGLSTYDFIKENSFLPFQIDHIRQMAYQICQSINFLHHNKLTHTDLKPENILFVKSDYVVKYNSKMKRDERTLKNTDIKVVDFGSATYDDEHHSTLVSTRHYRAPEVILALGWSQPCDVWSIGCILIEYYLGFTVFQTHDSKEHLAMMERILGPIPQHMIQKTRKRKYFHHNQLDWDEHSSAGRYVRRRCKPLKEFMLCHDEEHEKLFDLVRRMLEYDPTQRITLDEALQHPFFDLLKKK
In short: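 Recombinant human Clk4 (6.25 nM) phosphorylated RS repeat peptide (100 uM) with 1 uM ATP in Tris pH 7.5/MgCl2/EGTA/DTT/Triton buffer for one hour. ADP was quantified by Transcreener competitive fluorescence polarization against an ADP calibration curve.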

[12] = Primary qHTS for small molecule stabilizers of the endoplasmic reticulum resident proteome: Secreted ER Calcium Modulated Protein (SERCaMP) assay (AID 1508630); conditions: SH-SY5Y GLuc-SERCaMP (Gaussia luciferase released on ER calcium loss) secretion, thapsigargin, luminescence; series mostly up to 38.4 µM; also: % is scaled to controls: 0 for no effect and ±100 for the full control effect
In short: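 GLuc-SERCaMP-expressing SH-SY5Y cells, pretreated 16 h with compound, are challenged with thapsigargin to empty ER calcium stores; after 4 h, coelenterazine is added directly to the medium and luminescence is imaged.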

[13] = molecular target: Glucocorticoid receptor (Homo sapiens) (UniProt P04150); assay: GR-GFP Redistribution (AID 450;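 active = compounds whose dose series gives a full or clear partial fitted curve of increased nuclear translocation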; also: potency is read from the fitted curve at half-maximal effect); conditions: U2OS GR-GFP nuclear translocation, laser cytometry, 2 h
[14] = molecular target: 3',5'-cyclic-AMP phosphodiesterase 4B (Homo sapiens) (UniProt Q07343); assay: qHTS Assay for Inhibitors of PDE-IV (AID 607; active = well fitted activation curve with a large enough effect in the main read-out, with a control signal flat, not every such curve was filed as active; also: % of control where 0% means no effect); conditions: HEK293 ACTOne CNG channel cells, membrane potential fluorescence; series mostly up to 22.9 µM
Sequence of 3',5'-cyclic-AMP phosphodiesterase 4B (Homo sapiens) (Q07343 whole entry, looked up): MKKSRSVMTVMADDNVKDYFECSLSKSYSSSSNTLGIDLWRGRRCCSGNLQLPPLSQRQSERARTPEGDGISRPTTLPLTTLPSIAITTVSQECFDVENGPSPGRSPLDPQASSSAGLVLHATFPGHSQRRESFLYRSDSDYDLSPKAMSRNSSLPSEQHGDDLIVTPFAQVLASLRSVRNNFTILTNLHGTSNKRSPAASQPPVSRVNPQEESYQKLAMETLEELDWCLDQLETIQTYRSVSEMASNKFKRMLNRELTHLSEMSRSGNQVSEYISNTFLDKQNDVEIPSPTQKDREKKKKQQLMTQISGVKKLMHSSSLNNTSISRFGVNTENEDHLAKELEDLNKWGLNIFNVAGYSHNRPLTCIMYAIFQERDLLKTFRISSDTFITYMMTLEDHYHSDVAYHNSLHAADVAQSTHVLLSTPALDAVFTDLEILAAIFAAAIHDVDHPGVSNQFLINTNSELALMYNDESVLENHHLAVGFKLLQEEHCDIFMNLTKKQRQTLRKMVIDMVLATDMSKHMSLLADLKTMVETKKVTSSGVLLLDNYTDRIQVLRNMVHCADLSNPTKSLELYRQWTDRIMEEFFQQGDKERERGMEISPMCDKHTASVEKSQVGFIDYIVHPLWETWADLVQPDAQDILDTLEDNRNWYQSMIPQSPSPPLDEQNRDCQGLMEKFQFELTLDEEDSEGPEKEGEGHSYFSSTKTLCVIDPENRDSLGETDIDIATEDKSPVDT
In short: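 ACTOne HEK293 cells carry a modified cAMP-gated CNG channel and express endogenous PDE4; plated 1000 cells/well, compounds up to 22.9 uM final. Membrane-potential dye fluorescence (ex 535/em 590) was read; parental cells received 10 uM forskolin + 100 uM RO 20-1724.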

[15] = molecular target: Ubiquitin carboxyl-terminal hydrolase 1 (Homo sapiens) (UniProt O94782); assay: Inhibitors of USP1/UAF1: Pilot qHTS (AID 504865); conditions: purified USP1/UAF1, Ub-rhodamine cleavage fluorescence; series mostly up to 54.9 µM;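 also: rhodamine fluorescence freed from ubiquitin-rhodamine substrate followed over time; top concentration of the series differs between compounds; % is scaled to controls: 0 for no effect and ±100 for the full control effect; nearly all actives have a fitted effect of over 35% in size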
Sequence of Ubiquitin carboxyl-terminal hydrolase 1 (Homo sapiens) (O94782 whole entry, looked up): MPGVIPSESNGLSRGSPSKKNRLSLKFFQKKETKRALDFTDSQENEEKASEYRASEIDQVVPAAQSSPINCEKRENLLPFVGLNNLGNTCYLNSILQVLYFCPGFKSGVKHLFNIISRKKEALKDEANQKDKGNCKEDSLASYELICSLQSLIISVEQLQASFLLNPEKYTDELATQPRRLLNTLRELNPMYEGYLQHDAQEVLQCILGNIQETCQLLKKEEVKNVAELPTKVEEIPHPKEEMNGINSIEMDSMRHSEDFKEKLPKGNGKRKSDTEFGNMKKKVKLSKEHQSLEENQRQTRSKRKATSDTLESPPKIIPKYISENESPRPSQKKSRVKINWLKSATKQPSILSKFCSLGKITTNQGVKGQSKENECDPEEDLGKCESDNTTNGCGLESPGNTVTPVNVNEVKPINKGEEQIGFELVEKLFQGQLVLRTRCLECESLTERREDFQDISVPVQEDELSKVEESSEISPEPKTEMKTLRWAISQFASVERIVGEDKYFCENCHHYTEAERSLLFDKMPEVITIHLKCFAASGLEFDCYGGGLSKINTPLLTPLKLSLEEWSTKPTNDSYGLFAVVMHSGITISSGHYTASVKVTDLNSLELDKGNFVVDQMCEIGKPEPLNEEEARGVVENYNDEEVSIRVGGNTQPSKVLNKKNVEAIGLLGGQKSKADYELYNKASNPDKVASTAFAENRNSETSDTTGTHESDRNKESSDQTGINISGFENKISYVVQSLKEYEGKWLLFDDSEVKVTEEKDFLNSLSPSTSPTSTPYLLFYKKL
In short: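 USP1/UAF1 complex (1nM) preincubated with compound 15 min at room temperature, then Ub-Rho substrate (150nM final) added. Fluorescence read kinetically at 480/540 nm, 6 reads every 60 seconds. Buffer: 50mM HEPES pH 7.8, 0.5mM EDTA, 0.1 mg/ml BSA, 1mM TCEP, 0.01% Tween-20.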

[16] = qHTS Assay for Identification of Small Molecule Agonists for Hypoxia Response Element Signaling Pathway (AID 914; active = well fitted activation curve with a large enough effect in the signal ratio, with a control signal flat, not every such curve was filed as active; the % refers to the signal ratio; also: potency is read from the fitted curve at half-maximal effect; as to activation: % of control where 0% means no effect); conditions: ME-180 (cervical carcinoma) HRE-bla reporter, beta-lactamase ratio, CoCl2, 17 h; activation: active compounds read high
In short: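 Positive modulation of EC50 CoCl2-induced hypoxia response element signaling is measured in ME-180 cells with a beta-lactamase reporter. Compounds are titrated, incubation runs 17 hours, and %Activity derives from the blue/green ratio.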

[17] = molecular target: Cytochrome P450 2C9 (Homo sapiens) (UniProt P11712); assay: qHTS Assay for Inhibitors and Substrates of Cytochrome P450 2C9 (AID 883); conditions: recombinant CYP2C9, luciferin-H luminescence, 60 min; series mostly up to 57.1 µM; also: potency is read from the fitted curve at half-maximal effect; nearly all actives have a fitted effect of over 60% in size
Sequence of Cytochrome P450 2C9 (Homo sapiens) (P11712 whole entry, looked up): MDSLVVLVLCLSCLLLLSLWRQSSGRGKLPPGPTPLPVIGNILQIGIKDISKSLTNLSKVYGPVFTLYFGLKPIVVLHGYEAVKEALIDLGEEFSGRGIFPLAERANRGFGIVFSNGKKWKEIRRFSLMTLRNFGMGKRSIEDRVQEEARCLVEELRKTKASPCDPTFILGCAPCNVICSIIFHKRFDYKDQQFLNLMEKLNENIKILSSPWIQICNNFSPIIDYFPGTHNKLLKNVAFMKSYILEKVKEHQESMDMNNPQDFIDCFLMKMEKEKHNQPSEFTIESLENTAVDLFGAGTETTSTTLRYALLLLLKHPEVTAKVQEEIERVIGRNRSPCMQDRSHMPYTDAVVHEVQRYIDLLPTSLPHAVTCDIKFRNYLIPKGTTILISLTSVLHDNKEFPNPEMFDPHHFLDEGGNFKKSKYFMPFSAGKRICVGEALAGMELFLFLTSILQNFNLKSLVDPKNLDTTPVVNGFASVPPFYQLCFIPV
In short: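 Human CYP2C9 (10nM) hydroxylated Luciferin-H (100uM, at its KM) to luciferin in 25mM KPO4. Compound was preincubated 10 min at 37C, then NADPH regeneration started a 60 min reaction at 37C. Luminescence was read after detection reagent, normalized to 57uM sulphaphenazole.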

c1csc(CNc2nc(-c3ccoc3)nc3ccccc23)c1
inactive: Potency [1] > 11.4 µM | activity change, negative = inhibition [2] -9.82% | activity change, negative = inhibition [4] -8.44% | activity, negative = inhibition [5] -7.57% | Potency [6] > 46 µM | Potency [7] | Potency [9] | outcome [12]
active: Potency [3] 0.316 µM | Potency [8] 7.94 µM | Potency [10] 3.98 µM | Potency [11] 11.2 µM

Cc1noc(C)c1-c1nc(N(C)C)c2ccccc2n1
inactive: Potency [1] > 11.4 µM | activity change, negative = inhibition [4] 3.94% | activity, negative = inhibition [5] 4.14% | Potency [13] > 46 µM | Potency [6] > 46 µM | Potency [7] | Potency [14] | Potency [9] | Potency [11] | Potency [15] | outcome [12]
active: Potency [3] 0.0398 µM

N#Cc1cccc(-c2cncnc2NCCc2cnc[nH]2)c1
inactive: Potency [1] > 11.4 µM | activity change, negative = inhibition [2] -12% | activity change, negative = inhibition [4] 4.36% | activity, negative = inhibition [5] -1.18% | Potency [13] > 46 µM | Potency [6] > 46 µM | Potency [7] | Potency [14] | Potency [11] | Potency [15] | outcome [12]

CC(=O)NCCNc1nc(-c2cccc(NS(C)(=O)=O)c2)nc2ccccc12
active: Potency [3] 15.8 µM
inactive: activity change, negative = inhibition [2] -17.6% | activity change, negative = inhibition [4] -1.12% | activity, negative = inhibition [5] -3.86% | Potency [13] > 46 µM | Potency [6] > 46 µM | Potency [7] | Potency [14] | Potency [9] | Potency [11] | Potency [15] | outcome [12]

O=c1c(-c2ccc(Cl)cc2)nc2cnc(N3CCNCC3)nc2n1CCc1ccccc1
inactive: Potency [1] > 11.4 µM | Potency [13] > 9.22 µM | Potency [6] > 46 µM | Potency [14] | Potency [9] | Potency [11] | outcome [12]

CCNc1ncc2nc(-c3ccc(Cl)cc3)c(=O)n(Cc3cccs3)c2n1
active: Potency [16] 0.126 µM
inactive: Potency [1] > 11.4 µM | Potency [13] > 9.22 µM | Potency [6] > 46 µM | Potency [7] | Potency [11] | Potency [15] | outcome [12]

CCNc1ncc2nc(-c3cccs3)c(=O)n(C[C@H]3CCCO3)c2n1
active: Potency [3] 2.51 µM
inactive: Potency [1] > 11.4 µM | activity change, negative = inhibition [2] 9.48% | activity change, negative = inhibition [4] 18.7% | Potency [13] > 9.22 µM | Potency [6] > 46 µM | Potency [7] | Potency [9] | Potency [11] | Potency [15] | outcome [12]

Cc1cnc(CNc2nc(-c3ccccc3Cl)nc3ccccc23)cn1
active: Potency [3] 6.31 µM
inactive: Potency [1] > 11.4 µM | activity change, negative = inhibition [4] 9.67% | activity, negative = inhibition [5] -10.8% | Potency [13] > 46 µM | Potency [6] > 46 µM | Potency [7] | Potency [14] | Potency [9] | Potency [11] | Potency [15] | outcome [12]

COc1ccc2[nH]cc(CCNc3ncncc3-c3ccc(C(=O)N(C)C)cc3)c2c1
inactive: activity change, negative = inhibition [2] -13.2% | activity change, negative = inhibition [4] 5.64% | activity, negative = inhibition [5] 4.62% | Potency [13] > 46 µM | Potency [6] > 46 µM | Potency [7] | Potency [14] | Potency [9] | activation [16] 11.5% | Potency [11] | Potency [15] | outcome [12]
active: Potency [3] 20 µM | Potency [17] 0.398 µM

CN(C)C(=O)c1ccc(-c2ccc3ncnc(NCCN4CCOCC4)c3c2)cc1
inactive: Potency [1] > 11.4 µM | activity change, negative = inhibition [2] -5.51% | activity change, negative = inhibition [4] 6.26% | activity, negative = inhibition [5] -17.4% | Potency [6] > 46 µM | Potency [7] | Potency [14] | Potency [9] | Potency [11] | Potency [15] | outcome [12]

CS(=O)(=O)Nc1cccc(-c2cc(NCc3ccccc3)ncn2)c1
active: Potency [3] 12.6 µM
inactive: Potency [1] > 11.4 µM | activity change, negative = inhibition [2] -7.54% | activity change, negative = inhibition [4] 8.48% | activity, negative = inhibition [5] -7.25% | Potency [6] > 46 µM | Potency [7] | Potency [14] | Potency [9] | Potency [11] | Potency [15] | outcome [12]

CC(=O)NCCNc1ncnc2ccc(-c3ccccc3C(F)(F)F)cc12
active: Potency [3] 10 µM | Potency [8] 6.31 µM
inactive: Potency [1] > 11.4 µM | activity change, negative = inhibition [2] 12.5% | activity change, negative = inhibition [4] 6.87% | Potency [13] > 46 µM | Potency [6] > 46 µM | Potency [7] | Potency [9] | Potency [11] | Potency [15] | outcome [12]

CN(Cc1ccco1)c1cc(-c2cccnc2)ncn1
inactive: Potency [1] > 11.4 µM | activity change, negative = inhibition [2] 11.4% | activity change, negative = inhibition [4] -0.973% | Potency [13] > 46 µM | Potency [6] > 46 µM | Potency [7] | Potency [14] | Potency [9] | Potency [11] | Potency [15] | outcome [12]
active: Potency [3] 0.316 µM | Potency [8] 3.16 µM

COc1ccc(CNc2ncncc2-c2ccoc2)c(OC)c1
inactive: Potency [1] > 11.4 µM | activity change, negative = inhibition [2] -9.49% | activity change, negative = inhibition [4] 5.94% | activity, negative = inhibition [5] -9.38% | Potency [13] > 46 µM | Potency [6] > 46 µM | Potency [7] | Potency [14] | Potency [15] | outcome [12]
active: Potency [11] 14.1 µM

Cc1noc(C)c1-c1nccc(NCCN2CCOCC2)n1
inactive: activity change, negative = inhibition [2] -1.23% | activity change, negative = inhibition [4] -8.35% | activity, negative = inhibition [5] 2.66% | Potency [13] > 46 µM | Potency [6] > 46 µM | Potency [7] | Potency [14] | Potency [9] | Potency [11] | Potency [15] | outcome [12]
active: Potency [3] 7.94 µM
